Screens deposited in PubChem BioAssay by National Center for Advancing Translational Sciences (NCATS).
HT1080-NT tox: kills 2HG-producing HT-1080-NT fibrosarcoma cells. HT-1080-NT fibrosarcoma viability, CellTiter-Glo ATP luminescence, 48 h. Potency, µM (highest dose often 46.1 µM), without a hit: at the top dose activity, negative = less viability, hits mostly cytotoxic. hit rate 1.6% among 360,000;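 note: NT is the 2HG producing partner of a matched IDH1 knockdown line; potency is the fitted concentration of half-maximal effect; 0% = DMSO-treated cells and -100% = media-only wells without cells; nearly all actives have a fitted effect of over 55% in size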
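HT-1080-NT fibrosarcoma cells (2HG-overproducing), 750 cells/well in RPMI with 5% FBS, dosed after 2 h and incubated 48 h at 37C. CellTiter-Glo luminescence normalized to DMSO and no-cell wells; concentration-response curves fitted and classed.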
IL1B secr inh: blocks inflammasome-driven IL-1 beta release; THP-1 LPS/ATP IL-1B secretion, AlphaLISA, 16 h; stronger effect = lower value; activity change, % at 57.5 µM; hit rate 4.7% among 360,000; AID 743279; in the data active = activity change below about -50%; inconclusive = mostly about -30% to -49%
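THP-1 cells pretreated 1 hr with compounds (up to 57.5 uM final), then stimulated with LPS (250 ng/mL final) plus ATP (1.25 mM final); secreted IL-1B measured by AlphaLISA after 16 hr, decreased signal indicating inhibition.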
TDP1 cell CPT: DT40-hTDP1 cell growth loss with CPT; chicken DT40 Tdp1-/-;hTDP1 cells + 20 nM CPT, ATP luminescence, 48 h; Potency, µM (series often up to 46.2 µM), without a hit: at the highest dose activity change, negative = growth inhibition, actives largely listed as inhibitors; hit rate 12% among 420,000; note: potency is the fitted concentration of half-maximal effect; nearly all actives have a fitted effect of over 55% in size
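Cell growth measured by CellTiter-Glo luminescence after a minimum 48 h, 37 C compound exposure with 20 nM CPT in Tdp1-knockout DT40 cells stably expressing hTDP1, seeded 400/well; qHTS titration format.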
ALOX12 inh: inhibitors of human 12S-lipoxygenase ALOX12 | Potency, µM (series often up to 108 µM), inactives show top-dose activity change, negative = inhibition, actives largely listed as inhibitors | purified 12hLO, xylenol orange hydroperoxide absorbance | AID 1671190 | hit rate 1.1% among 580,000; note: potency is the fitted concentration of half-maximal effect
Target sequence (P18054 whole entry, looked up): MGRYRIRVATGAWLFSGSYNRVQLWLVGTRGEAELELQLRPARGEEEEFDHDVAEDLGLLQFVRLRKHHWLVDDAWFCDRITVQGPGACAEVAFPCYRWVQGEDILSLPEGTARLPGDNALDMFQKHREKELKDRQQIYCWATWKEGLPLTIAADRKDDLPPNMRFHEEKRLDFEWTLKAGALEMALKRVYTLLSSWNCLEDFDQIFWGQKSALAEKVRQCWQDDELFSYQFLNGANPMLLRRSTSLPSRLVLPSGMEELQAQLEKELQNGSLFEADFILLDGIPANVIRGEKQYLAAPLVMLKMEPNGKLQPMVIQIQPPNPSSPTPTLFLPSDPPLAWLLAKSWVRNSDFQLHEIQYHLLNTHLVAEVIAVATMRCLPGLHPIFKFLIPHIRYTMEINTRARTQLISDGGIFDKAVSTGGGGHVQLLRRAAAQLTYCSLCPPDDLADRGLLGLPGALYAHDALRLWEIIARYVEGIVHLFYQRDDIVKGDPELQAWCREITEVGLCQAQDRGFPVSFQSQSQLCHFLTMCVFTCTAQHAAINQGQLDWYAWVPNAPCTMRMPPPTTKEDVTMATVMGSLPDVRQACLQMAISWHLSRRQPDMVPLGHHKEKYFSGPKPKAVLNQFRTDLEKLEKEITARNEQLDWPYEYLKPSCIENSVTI
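Purified human 12hLO at 150 nM in 25 mM Hepes, 0.01% Triton X-100, pH 7.0, preincubated 15 min at room temperature with compound. Reaction started with 40 uM arachidonic acid, 30 min at room temperature. Hydroperoxide measured by Fe-xylenol orange, 573/405 nm absorbance ratio.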
HT1080 IDH1KD tx: HT-1080 IDH1 knockdown cell toxicity (counter line); HT-1080 IDH1 knockdown viability, ATP luminescence, 48 h; Potency, µM (top dose mostly 46.1 µM), inactives show top-dose activity, negative = toxicity, usual class: cytotoxic; hit rate 2% among 360,000; AID 686971;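 note: potency is the fitted concentration of half-maximal effect; 0% = DMSO wells and -100% = cell-free medium wells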
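Assay cells: HT-1080 with IDH1 knockdown, 750 per well, RPMI/5% FBS. Exposure: 48 h at 37 °C following 2 h pre-incubation. Read: CellTiter-Glo luminescence; fitted concentration-response, curve class assigned.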
DT40 TDP1 no CPT: qHTS for Inhibitors of human tyrosyl-DNA phosphodiesterase 1 (TDP1): qHTS in cells in absence of CPT; DT40 Tdp1-/- hTDP1 cells, no CPT, ATP luminescence, 48 h; Potency, µM (highest dose often 46.2 µM), without a hit: top-dose activity change, negative = growth inhibition, actives largely listed as inhibitors; hit rate 15% among 420,000; note: potency is the fitted concentration of half-maximal effect; nearly all actives have a fitted effect of over 55% in size
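Readout: luminescence from CellTiter-Glo after 30 min in the dark at RT. Cells: DT40 Tdp1-/- with stable hTDP1, 400/well. Exposure: compounds alone, ≥48 hr, 37 °C.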
* hit, by the source's call; ? = inconclusive; . = not tested or not shown; ! = a repeat was not active; [ ] = remark or other dose. The sample as a whole holds a higher share of hits than the screen did. Unless noted, calls come from the whole dose curve; as a rule, active = well fitted curve in the direction sought with a large enough effect; inconclusive = small, poorly fitted or top-dose-only effect, or another doubt; inactive = no such curve, though single readings can be large; an effect the other way counts as inactive or inconclusive. Unless noted, % is set by controls: 0 for no effect and ±100 for the full control effect.

SMILES	HT1080-NT tox	IL1B secr inh	TDP1 cell CPT	ALOX12 inh	HT1080 IDH1KD tx	DT40 TDP1 no CPT
COc1ncc(-c2nccc3c(=O)cc(N4CCN(C)CC4)oc23)cn1	.	.	.	0%[176 µM]	.	.
O=C(NCCc1cnc[nH]1)c1ccc(-c2ccccc2)cc1	-6%	-54*	-41%	-3%	-11%	-10%
CCOc1ccc(S(=O)(=O)n2cnc3ccccc32)cc1	22%	32	?	-22%	25%	?
COc1ccc2cc(-c3cc(C(=O)OCC(=O)Nc4c(C)n(C)n(-c5ccccc5)c4=O)c4ccccc4n3)ccc2c1	9%	0	13µM*	?	-1%	10µM*
O=C(/C=C/c1ccncc1)c1cc(Cl)ccc1O	-9%	-67*	-19%	6%	-2%	?
Cc1ccccc1-c1nc(CN2CCC(C(=O)NCCc3ccccc3)CC2)c(C)o1	.	.	15µM*	0%	.	21µM*
CCNc1nc(SCCOc2ccc(Br)cc2)nc(N(C)C)n1	0%	6	?	2%	-6%	15µM*
COc1ccc(C(CCN2CCCC2)c2c(OC)cc(OC)c3c(-c4ccccc4)cc(=O)oc23)cc1 (stereo unspecified)	?	-6	?	?	-3%	16µM*
COc1ccc(CNC(=O)c2sc(=O)n(Cc3cc(C(C)=O)ccc3OC)c2C)cc1	3%	-9	23µM*	-2%	9%	13µM*
Cc1ccc2[nH]c3c(=O)n(CC(=O)NCCCN4CCN(c5ccc(F)cc5)CC4)ncc3c2c1	6%	?	?	?	5%	16µM*!
COc1ccccc1CN1CCN(C(=O)c2ccc3c(c2)C(O)CCCCCN3C)CC1 (stereo unspecified)	.	.	.	41%	.	.
O=C(Nc1cccc(Cl)c1Cl)c1cc(S(=O)(=O)NCCc2ccccc2)ccc1F	-6%	-6	?	-24%	-1%	?
O=[N+]([O-])c1ccc(Cl)c(CN2CCC(O)CC2)c1	14%	-1	-21%	-12%	7%	-12%
CN(Cc1ccccc1)C(=O)c1[nH]cnc1C(=O)NCc1ccc(CNC(=O)OC(C)(C)C)cc1	-20%	9	?	7%	3%	13µM*
CC(=O)Nc1ccc(NC(=O)c2cc(-c3cc(F)ccc3OCC3CCCO3)n[nH]2)cc1 (stereo unspecified)	9%	-19	?	-6%	?	?
Cc1c(Cc2ccc3c(c2)OCO3)sc(NC(=O)C(C)(C)C)c1C#N	-7%	14	18µM*	-14%	-23%	8.2µM*
CCOC(=O)[C@]12CCCC=C1N(CCC1=CCCCC1)C(=O)[C@H](CC(=O)NCCC(C)C)C2	?	-20	15µM*	?	?	12µM*
CC(C)(C)c1ccc(-n2ncc3c2CCCC3NC(=O)c2ccco2)cc1 (stereo unspecified)	-19%	56	21µM*	5%	-23%	15µM*
CCc1ccc(NC(=O)CC2C(=O)N(c3cccc(C)c3)C(=O)N2Cc2ccco2)cc1 (stereo unspecified)	.	.	16µM*	?	.	26µM*
CCc1nc2c(OCc3ccccc3OC)cccn2c1N(C)C(=O)C(C)C	2%	35	?	5%	2%	?
CCCCOc1cccc(-c2cc(C(=O)NNC(=S)NCC)c3ccccc3n2)c1	?	3	?	-29%	?	?
COc1ccc(/C(C#N)=C/c2ccc(-c3cccc(C(F)(F)F)c3)o2)cc1OC	.	.	.	-7%	.	.
O=C(c1cccc2ccccc12)N1CCN(c2ccc([N+](=O)[O-])c(N3CCOCC3)c2)CC1	-23%	-1	9.2µM*	-18%	-9%	21µM*
Cc1cccc2[nH]c(C(=O)OCC(=O)N3CCCCC3)cc12	.	.	.	-5%	.	.
Cc1cc(OCc2cc(C(=O)NCCN3CCCCC3CO)no2)cc(C)c1Cl (stereo unspecified)	?	-62*	?	-14%	?	?
SMILES	HT1080-NT tox	IL1B secr inh	TDP1 cell CPT	ALOX12 inh	HT1080 IDH1KD tx	DT40 TDP1 no CPT
CC(C)(C)c1cc(CCC(=O)NNC(=O)c2ccco2)cc(C(C)(C)C)c1O	0%	19	-8%	-1%	4%	?
CC1=C(C(=O)N(C)C)CC(CC(=O)NCC2CCCCC2)C(=O)N1Cc1ccc(C(C)(C)C)cc1 (stereo unspecified)	-17%	-22	?	-32%	-9%	16µM*
Cc1c(C(C)C)c(=O)n(-c2ccc(S(=O)(=O)N3CCOCC3)cc2)n1C	-3%	27	0%	-5%	-10%	-19%
CCOc1ccc(C(=O)NCC(=O)Nc2ccc3c(c2)OCO3)cc1OCC	-12%	-12	-1%	-21%	-7%	5%
COc1ccc(CNC(=O)C2CC(c3ccccc3C(F)(F)F)=NO2)cc1 (stereo unspecified)	8%	-15	0%	?	4%	-10%
CCOC(=O)c1ccc(S(=O)(=O)N2CCC3(CC2)NC(=O)c2ccccc2N3)cc1	.	.	.	-3%	.	.
COc1ccc(-c2nc(Nc3ccccc3C)c3ccccc3n2)cc1	.	.	.	-44%	.	.
CS(=O)(=O)c1ccc(NC(=O)c2ccccc2-c2ccccc2)cc1	.	.	.	11%	.	.
